Among all 68,000 compounds or so, about 2,700 (4%) showed an effect of 50% or more. This excerpt belongs to a sample that is enriched for strong results.

The test relates to Plasmodium berghei. As to the kind of experiment: Screen against P. berghei liver stage (PbLuc), transformed with Luciferase, at 2uM. As to conditions: tested at 2 uM. The format is functional, HepG2.
For the compound `CCc1nc(CN2CCCC(NCc3cc(C)no3)C2)no1` (stereo not drawn), the INHIBITION is -2.1%.

Consider `CC(C(=O)Nc1ccnn1C(C)C)N1CCN(Cc2ccon2)CC1` (stereo not drawn), for which the INHIBITION came to 62%. For `O=C(CN1CCN(c2ncnc3cccc(F)c23)CC1)N1CCCC1`, the INHIBITION worked out at -11.35%. `c1ccc(COCC2CN(Cc3ccsc3)Cc3nccn3C2)nc1` (stereo not drawn): the INHIBITION is 59.88%. Consider `CC(C)(C)Oc1ccc(CN)c(C(F)(F)F)c1`, for which the INHIBITION turned out to be 50.01%. Consider `Cc1ccn2ncc(C(=O)N3CCCC(n4ccnc4C)C3)c2n1` (stereo not drawn), for which the INHIBITION amounted to 56.02%. As for `CCN1CCN(C(=O)C(C)n2cc(Br)cn2)CC1` (stereo not drawn), the figure is 1.77%; as for `CC(C(=O)Nc1ccnn1C(C)C)N1CCc2nn(C)c(=O)cc2C1` (stereo not drawn), -15.38%. As for `Cc1cccc(C2(CNC(=O)CCNS(C)(=O)=O)CCCC2)c1`, the figure is 3.9%; as for `COC(=O)CCn1ccc(=O)c2cc(F)ccc21`, -17.26%. For `CCc1nnc(CN(CC)C(=O)C2CC(=O)N(C3CC3)C2)o1` (stereo not drawn), the INHIBITION is on record as 10.02%. With `CC(C)c1ccc(CN2CCN(C(=O)c3cc(C4CC4)[nH]n3)CC2)cc1` the figure was 38.87%.

In the case of `CS(=O)(=O)Cc1ccc(Cl)cc1NCc1ccccc1F`, the INHIBITION was 0.13%. Take `Cn1c2ncccc2c(=O)n1CC(=O)NCCc1c(F)cccc1F`: the INHIBITION is on record as -0.83%.

In the case of `CS(=O)(=O)CCCN1CCSCC1c1ccc(Cl)cc1` (stereo not drawn), the INHIBITION came to 62.51%. Turning to `O=C(Cc1ccccc1Cl)Nc1cnn(C2CCOC2)c1` (stereo not drawn), the INHIBITION is 2.49%. As to `CN(C)c1ccc(CN2CCN(c3ccc(C#N)cc3)C(=O)C2)cn1`, the INHIBITION stood at -13.81%. As for `FC(F)(F)C1CCc2nnc(CNCc3ccsc3)n2C1` (stereo not drawn), the INHIBITION is -14.84%.

For the compound `CN(C)c1nccc(C2CCCN(C(=O)CO)C2)n1` (stereo not drawn), the INHIBITION was 1.13%. Regarding `O=S(=O)(NC1=NCN(CCc2cccs2)CN1)c1ccccc1`, the INHIBITION is reported as 18.22%.

Consider `COc1cccc(CN2CCC3(COCc4cnc(N(C)C)nc43)C2)c1` (stereo not drawn), for which the INHIBITION was 23.93%.

In the case of `O=C(CN1CCCC(c2ncc[nH]2)C1)NCCCN1CCCCCC1=O` (stereo not drawn), the INHIBITION stood at -21.61%. As for `c1ccc(-c2nnn3c2COC(CNCC2CC2)C3)cc1` (stereo not drawn), the figure is 14.48%; as for `Cc1cccnc1CN1CC[C@@](C)(O)[C@H](Oc2ccccc2)C1`, 37.4%. As for `CC(C)(C)c1n[nH]cc1CNC1CCC(C(F)(F)F)CC1` (stereo not drawn), the figure is 64.92%; as for `COc1ccccc1C(C)(C)NC(=O)c1ccc(F)c(NC(C)=O)c1`, 38.49%. As for `O=C(Cc1cnccn1)N1C[C@@H]2CC[C@H]1CN(Cc1cscn1)C2`, the INHIBITION is given as -41.49%.

`NC(=O)COc1ccc(CN2CCC(O)(CN3CCCCC3)C2)cc1Cl` (stereo not drawn): the INHIBITION is -32.93%. As to `Cc1ccc(NC(=O)CN2CCOCC2)c(F)c1`, the INHIBITION is -1.29%.

With `O=C(c1ccco1)N1CCC2(CCC(=O)N2Cc2ccccc2)CC1`, the INHIBITION was 21.06%.

Take `Cc1cc(NCC2CCCO2)cc(=O)n1C` (stereo not drawn): the INHIBITION was -0.15%. With `CC(C)(C)c1nnc(CN2CCCC2Cn2cncn2)o1` (stereo not drawn) the figure was -13.06%; with `Cc1nn(C)c(Oc2ccc(Cl)cc2)c1CN1CC[C@H](CO)[C@@H](O)C1`, 43.44%.

As to `Cc1ccc2c(c1)SCC(=O)N2CC(=O)N1CCCC1c1cc(C)no1` (stereo not drawn), the INHIBITION worked out at 28.73%.

With `Cc1cc(C(=O)N2CCCCC2c2nc3cc(F)ccc3[nH]2)no1` (stereo not drawn), the INHIBITION was 33.92%. As for `CNC(=O)c1ccc(NC(=O)NC(C)c2cc(C)oc2C)cc1` (stereo not drawn), the INHIBITION amounted to 50.59%.

Take `Cc1cc(C)cc(C(=O)Nc2cccc(CN3CCCC3C(N)=O)c2)c1` (stereo not drawn): the INHIBITION stood at 57.01%.

Consider `Cn1ccnc1SCC(=O)NCCC1CCCO1` (stereo not drawn), for which the INHIBITION amounted to -38.4%. With `CC1CCN(Cc2cnc(S(=O)(=O)CC3CC3)n2CC2CCCO2)CC1` (stereo not drawn), the INHIBITION is reported as -14.32%.

Consider `Cc1cccc(Nc2cccc(C3CCCN(Cc4ncc[nH]4)C3)n2)n1` (stereo not drawn), for which the INHIBITION was 7.02%. With `COC1[C@@H]2CC[C@H]1CN(c1nc(C)nc3sccc13)C2` (stereo partly drawn), the INHIBITION is on record as 32.26%. As for `CCc1nsc(NC2CCOC3(CCCC3)C2)n1` (stereo not drawn), the figure is -9.6%.

In the case of `CCOC(=O)NCC(=O)Nc1nc2ccccc2n1C(C)(C)C`, the INHIBITION is 30.23%.

`Cc1ccc(CN2CC[C@H]3[C@H]2CCN3S(C)(=O)=O)s1`: the INHIBITION came to -25.95%.

As for `Cc1c(-c2cc(C(=O)N3CCc4ncc(Cl)cc4C3)on2)cnn1C`, the INHIBITION was -30.88%. Take `Cc1nn(C)c(C)c1C1CCCN1Cc1nc(-c2cccs2)no1` (stereo not drawn): the INHIBITION came out at 45.83%.

Turning to `CCc1n[nH]c(C2CN(C(=O)c3cc4c(s3)CCCC4)CCO2)n1` (stereo not drawn), the INHIBITION is on record as 20.28%. Consider `NC(=O)CCn1cc(CNCc2csc(N)n2)c2ccccc21`, for which the INHIBITION is on record as 72.49%. Take `Cc1ccc(-n2cc(C(=O)N3CCCC(n4cccn4)C3)nn2)cc1` (stereo not drawn): the INHIBITION is given as 18.59%.

With `CS(=O)(=O)CCC(=O)Nc1ccsc1`, the INHIBITION is 10.22%. With `O=C(CCCc1ccccn1)N1CCCC1c1noc(C2CC2)n1` (stereo not drawn) the figure was 30.91%; with `COCCN1CCC(Cc2cnc(-c3ccccc3C(=O)O)cn2)CC1`, 20.44%. As to `CC(C)NC(=O)N1CCC2(CCC(=O)N2CCN(C)C)CC1`, the INHIBITION was 16.12%.

For the origin of these results see ChEMBL document CHEMBL4513216, “Probing the Open Global Health Chemical Diversity Library for Multistage-Active Starting Points for Next-Generation Antimalarials” (ACS Infect Dis, 2020).
